Among all 100,000 compounds or so, about 770 (0.77%) were called active. This excerpt belongs to a sample that is enriched for actives. Values without a mark were called inactive. No stated cut-off is given here; in the data, active means inhibition above about 50%; inactive means the rest.

This assay concerns the target Gag-Pol polyprotein (Human immunodeficiency virus type 1 group M subtype B (isolate HXB2)) (UniProt P04585). Nature of the assay: RNase H inhibition, HIV 1 Gag Pol polyprotein, FRET biochemical assay, screening (AID 372). The conditions noted are these: HIV-1 RT RNase H, FRET RNA/DNA substrate fluorescence; at 10 µM; active compounds read high.
With `COc1ccc(C(=O)NNC(N)=S)cc1`, the inhibition is 0%.

With `COc1ccc(NC(=O)c2ccc(-c3ccccc3)cc2)cc1`, the inhibition was 8%.

Turning to `O=C(/C(=C/c1ccccc1)c1nc2ccccc2[nH]1)c1ccccc1`, the inhibition is 6%. In the case of `CCOc1cc(/C=C2\C(=O)NC(=O)N(c3ccc(Br)cc3)C2=O)ccc1OCC(=O)O` it was 8%; in that of `O=C(N/N=C/c1ccc(Cl)c([N+](=O)[O-])c1)c1cc(O)cc(O)c1`, 3%; in that of `COc1ccc(C(=O)c2ccc(Cl)cc2Cl)cc1`, 15%. The result for `COc1ccc(CC(=O)Nc2ccc(Br)cc2F)cc1OC` reads 12%.

For the compound `Cc1ccc(NC(=O)c2ccc3c(c2)C(=O)N(c2ccc([N+](=O)[O-])cc2)C3=O)cc1`, the inhibition was 17%.

Regarding `Cc1ccccc1COc1ccc(C=C2C(=O)NC(=S)NC2=O)cc1`, the inhibition is 60% (active). The result for `Cc1ccc(C)c(OCCOc2c(Cl)cc(Cl)cc2/C=C2\SC(=S)NC2=O)c1` reads 33%; that for `O=C(O)c1ccccc1C(=O)Nc1ncc(S(=O)(=O)c2ccc([N+](=O)[O-])cc2)s1`, 10%.

Regarding `O=C(NC(=S)Nc1ccc(-c2nc3cc(Cl)ccc3o2)cc1)c1ccc(F)cc1`, the inhibition was 8%. In the case of `O=c1[nH]c(=S)n(-c2ccccc2)c(O)c1/C=C1/C=CC=N1` it was 11%.

For the compound `Cc1ccc2[nH]c(=O)c(C(=O)/C=C\c3ccc(Br)cc3)c(-c3ccccc3)c2c1`, the inhibition was 28%. On to `COc1ccc(-c2ccc(/C=C3/C(=O)NN(c4ccc(C)c(Cl)c4)C3=O)o2)c([N+](=O)[O-])c1`, for which the inhibition is 24%.

As to `Cc1cccc(C)c1NC(=S)NC(=O)c1ccc(Br)cc1`, the inhibition is 2%. The result for `O=C(NC(=S)Nc1ccc(Cl)cn1)c1cccc(F)c1` reads 13%. As for `O=C(N/N=C/c1ccc(/C=N/NC(=O)c2ccc([N+](=O)[O-])cc2)cc1)c1ccc([N+](=O)[O-])cc1`, the inhibition was 0%. Regarding `CCOC(=O)C1=C(c2ccccc2)OC(N)=C(C#N)C1c1cccs1` (configuration not stated), the inhibition is 15%. In the case of `O=c1c2cc([N+](=O)[O-])ccc2[nH]c2c1[nH]c1ccccc12` it was 33%; in that of `O=C(Nc1ccc2oc(-c3cccc(Br)c3)nc2c1)c1ccc(Cl)c([N+](=O)[O-])c1`, 13%; in that of `CN1CCN(S(=O)(=O)c2ccc([N+](=O)[O-])cc2)CC1`, 0%. In the case of `O=C1c2ccccc2C(=O)N1CCc1nc2ccccc2c(=O)n1-c1ccccn1` it was 61% (active); in that of `COc1ccc(C(N)=CC(=O)C(C)(C)C)cc1`, 7%. The result for `CC(=O)Nc1nc(-c2ccccc2)nc(C)c1C(C)=O` reads 6%; that for `Cc1ccc(N2NC(=O)/C(=C/c3ccc(O)c(O)c3)C2=O)cc1`, 51% (active).

Turning to `CCOc1ccc(NC(=S)NC(=O)/C=C/c2ccc(F)cc2)c([N+](=O)[O-])c1`, the inhibition was 84% (active). In the case of `CCCC1(CCC)NC(=S)N(c2nc3ccccc3s2)N1` it was 7%; in that of `Cc1cc2nc(-c3ccc(C)c(NC(=O)c4cccc([N+](=O)[O-])c4)c3)oc2cc1C`, 15%. The result for `COC(=O)c1cccc(NC(=O)CC(=O)c2ccccc2)c1` reads 0%. The result for `CC(C)OC(=O)COc1ccc2c(c1)oc(=O)c1ccccc12` reads 0%; that for `Cc1ccc2nc(-c3ccc(C)c(NC(=S)NC(=O)c4cccc(F)c4)c3)oc2c1`, 52% (active); that for `Cc1ccc(S(=O)(=O)Nc2ccc(S(=O)(=O)N3CCOCC3)cc2)cc1[N+](=O)[O-]`, 0%. As for `COc1ccc(/C=C2\SC(=NCc3ccccc3)N(Cc3ccccc3)C2=O)cc1OC`, the inhibition is 54% (active). In the case of `O=C(O)c1ccc(N/N=C/c2c(Cl)ccc(Cl)c2Cl)cc1` it was 51% (active); in that of `O=C(Nc1ccc(-c2cnc(-c3ccc(NC(=O)c4ccccc4)cc3)nc2)cc1)c1ccccc1`, 0%. The result for `CSCCNS(=O)(=O)c1ccc(C)c([N+](=O)[O-])c1` reads 0%; that for `Oc1ccccc1N=Cc1c(O)c(I)cc2oc3c(c12)CCCC3`, 14%; that for `O=C1C(=O)N(c2ccc(Br)cn2)C(c2ccccc2[N+](=O)[O-])/C1=C(/O)c1ccccc1` (configuration not stated), 4%. Take `CCOc1ccc(-n2nc3ccc(NC(=O)c4ccc(C)c([N+](=O)[O-])c4)cc3n2)cc1`: the inhibition is 17%. The result for `Cc1ccc(C(=O)Nc2cc(Cl)ccc2C)c(Cl)c1` reads 14%; that for `C/C=C/c1ccc(OCCOCCOc2cccc(C)c2C)c(OC)c1`, 15%. As to `COc1ccc(OC)c(NC(=O)c2cnccn2)c1`, the inhibition is 6%. In the case of `O=C(/C=C/c1ccc2c(c1)OCO2)NCc1ccc(Cl)cc1Cl` it was 11%; in that of `COC(=O)/C=C1\SC(=Nc2ccccc2)NC1=O`, 6%; in that of `CCc1cc(CC)c(Cc2c(CC)cc(CC)c(/C=N/NC(N)=O)c2CC)c(CC)c1/C=N/NC(N)=O`, 50% (active).

Consider `Cc1cc(/C=N/NC(N)=O)c(C)n1-c1cccc(Cl)c1`, for which the inhibition is 24%. On to `Cc1nnc(N/N=C/c2ccc(C(=O)O)cc2)[nH]c1=O`, for which the inhibition is 10%. The result for `Cc1cc([N+](=O)[O-])ccc1-c1ccc(/C=C2/C(=O)NC(=O)N(Cc3ccco3)C2=O)o1` reads 25%; that for `C/C(=N\NC(=O)c1cc(C)[nH]n1)c1ccc(N)cc1`, 5%; that for `O=[N+]([O-])c1ccc(C2Nc3ccc(I)cc3C3C=CCC32)cc1` (configuration not stated), 25%. In the case of `O=C1NC(=S)NC(=O)C1=Cc1cccc(OC(=O)c2ccc(Cl)cc2)c1` it was 30%; in that of `O=C1NC(=O)C(=Cc2cccn2-c2ccccc2)C(=O)N1`, 29%; in that of `Cc1cc(C)c(C=Nc2cc([N+](=O)[O-])ccc2C)c(C)c1`, 11%. In the case of `Cc1ccc2nc(NNC(=O)CCC(=O)O)nc(-c3ccccc3)c2c1` it was 15%; in that of `CCOc1ccc(C(=O)NC(=S)Nc2ccccn2)cc1Cl`, 12%; in that of `O=C1NC(=S)NC(=O)C1=Cc1cccn1-c1ccc(Cl)cc1`, 11%.

On to `CCNC(=O)/C(C#N)=C/c1ccc(O)c(OCC)c1`, for which the inhibition is 6%.

`CC(c1ccccc1)C1CC(=O)N(c2ccc(I)cc2)C1=O` (configuration not stated): the inhibition was 54% (active). The result for `Cc1ccc(C(=O)NC(=S)Nc2ccc(O)c(-c3nc4ccccc4s3)c2)cc1` reads 37%; that for `O=C(N/N=C/c1ccc(Cl)c([N+](=O)[O-])c1)c1ccc(O)cc1`, 22%.

For `Cc1cc2c(cc1Br)NC(=O)C2=O`, the inhibition was 27%.

The inhibition is the relative decrease from the control value, in per cent.

Source of the values: PubChem BioAssay AID372 (MTDP, 2006).
